Screening data deposited in PubChem BioAssay by National Center for Advancing Translational Sciences (NCATS).
This is a sample that favours compounds with a hit; in the whole collection about 19% have one here.
HT1080 IDH1KD tx – kills HT-1080 cells with IDH1 knockdown; HT-1080 IDH1 knockdown viability, ATP luminescence, 48 h; Potency, µM (series often up to 46.1 µM), usual class: cytotoxic; actives 2% (n = 360,000); AID 686971
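% activity derives from luminescence (CellTiter-Glo), normalised to DMSO and no-cell wells. HT-1080-IDH1KD cells, 750/well, had 48 h compound exposure at 37 °C.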
KB-3-1 cytotox – kills parental KB-3-1 adenocarcinoma cells; actives 1.4% (n = 400,000); KB-3-1 viability, CellTiter-Glo ATP luminescence, 72 h; Potency, µM (highest dose often 46.1 µM), usual class: cytotoxic; note: nearly all actives have a fitted effect of over 60% in size
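Screening of KB-3-1 cells (DMEM, 10% FBS, phenol-red free) ran from lowest to highest compound concentration; after 72 h at 37 °C viability was read luminescently and curves fitted.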
HT1080NT lethal – kills 2HG-producing HT-1080-NT fibrosarcoma cells | HT-1080-NT fibrosarcoma viability, CellTiter-Glo ATP luminescence, 48 h | Potency, µM (doses to about 46.1 µM), actives largely listed as cytotoxic | actives 1.6% (n = 360,000) | AID 686970;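 note: NT is the 2HG producing partner of a matched IDH1 knockdown line; nearly all actives have a fitted effect of over 55% in size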
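Compounds were tested in concentration-response format on HT-1080-NT cells for 48 hours at 37 degrees C. Cell viability came from CellTiter-Glo luminescence; curves were classified by r2, response magnitude and activity.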
KB-V1 cytotox – kills drug-selected multidrug resistant KB-V1 cells | AID 1347076 | actives 3.4% (n = 400,000) | KB-V1 MDR cells viability, CellTiter-Glo, 72 h | Potency, µM (highest dose often 46.1 µM), hits mostly cytotoxic; note: nearly all actives have a fitted effect of over 60% in size
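Compound-treated KB-V1 multidrug-resistant cells, 72 h, 37 degrees C; viability by CellTiter-Glo. Fitted qHTS curves give the values.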
DT40 TDP1 no CPT – qHTS for Inhibitors of human tyrosyl-DNA phosphodiesterase 1 (TDP1): qHTS in cells in absence of CPT | DT40 Tdp1-/- hTDP1 cells, no CPT, ATP luminescence, 48 h | Potency, µM (highest dose often 46.2 µM), actives largely listed as inhibitors | actives 15% (n = 420,000) | AID 686978, 2013; note: nearly all actives have a fitted effect of over 55% in size
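Stably hTDP1-transfected Tdp1-null chicken DT40 cells were treated with library compounds minus camptothecin and grown for at least 48 hr at 37 °C, after which cellular ATP was quantified by luminescence.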
DT40 TDP1 CPT – DT40-hTDP1 cell growth loss with CPT | Potency, µM (highest dose often 46.2 µM), most hits filed as inhibitors | actives 12% (n = 420,000) | chicken DT40 Tdp1-/-;hTDP1 cells + 20 nM CPT, ATP luminescence, 48 h | AID 686979; note: nearly all actives have a fitted effect of over 55% in size
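Chicken DT40 Tdp1-/- cells stably complemented with human TDP1 were seeded at 400 cells/well in medium containing 20 nM camptothecin, exposed to pin-transferred compounds, and grown at 37 °C for at least 48 hr. Viability was read as ATP luminescence.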
Each line names hits and unclear results; the compound was inactive in the other large screens. Calls come from the whole dose curve; as a rule, active = well fitted curve in the direction sought with a large enough effect; inconclusive = small, poorly fitted or top-dose-only effect, or another doubt; inactive = no such curve, though single readings can be large; an effect the other way counts as inactive or inconclusive.

O=C(Cc1ccc(Oc2ccccc2)cc1)NO	DT40 TDP1 no CPT inconclusive, DT40 TDP1 CPT inconclusive (no result: HT1080 IDH1KD tx, HT1080NT lethal)
COc1cc(-c2csc(C)n2)ccc1O	none
CC(=O)NC12CC3CC(C1)CC(C(=O)N1CCN(S(=O)(=O)c4cccc([N+](=O)[O-])c4)CC1)(C3)C2	DT40 TDP1 CPT inconclusive
O=c1c(NCc2cccs2)nccn1-c1ccc(F)cc1	DT40 TDP1 no CPT inconclusive (no result: HT1080 IDH1KD tx, KB-3-1 cytotox, HT1080NT lethal, KB-V1 cytotox)
Cc1ccc(NC(=O)c2cc3c(Cl)nc4ccc(C)cc4c3s2)c(Cl)c1	DT40 TDP1 no CPT inconclusive (no result: HT1080 IDH1KD tx, HT1080NT lethal)
CCOC(=O)C1=C(C)NC(=S)NC1c1ccco1 (configuration not stated)	DT40 TDP1 no CPT inconclusive
Cc1ccccc1CNC(=O)c1cc2cc(S(=O)(=O)N3CCCCC3)ccc2n1C	DT40 TDP1 no CPT 18µM, DT40 TDP1 CPT inconclusive (no result: HT1080 IDH1KD tx, KB-3-1 cytotox, HT1080NT lethal, KB-V1 cytotox)
CCSc1nnc(NC(=O)c2cc(=O)c3cc(C)ccc3o2)s1	none (no result: HT1080 IDH1KD tx, HT1080NT lethal)
C[C@H](CO)N1C[C@H](C)[C@@H](CN(C)Cc2cccc(C(F)(F)F)c2)OCc2cnnn2CCCC1=O	DT40 TDP1 no CPT inconclusive, DT40 TDP1 CPT inconclusive
COc1ccccc1-c1noc(CSc2nnc(Cc3ccccc3)n2-c2ccc(C)c(C)c2)n1	DT40 TDP1 no CPT 23µM, DT40 TDP1 CPT 16µM (no result: HT1080 IDH1KD tx, HT1080NT lethal)
CCCc1nnc(SCC(=O)NC2CCCCC2)n1CCOC	none
CCc1nnc(N2C(=O)c3ccccc3C2(O)c2ccccc2)s1 (configuration not stated)	DT40 TDP1 no CPT inconclusive
O=C(Nc1cccc(Cl)c1N1CCCC1)c1ccc([N+](=O)[O-])o1	KB-3-1 cytotox inconclusive, KB-V1 cytotox inconclusive
CC(C)CNC(=O)C1(C)CCCN1C(=O)c1cccnc1 (configuration not stated)	none
N#CC1=C(N)OC2=C(CC/C2=C\c2ccccc2Cl)C1c1ccccc1Cl (configuration not stated)	KB-V1 cytotox inconclusive, DT40 TDP1 no CPT 21µM, DT40 TDP1 CPT inconclusive
CN(C)CCNc1nc(Oc2ccccc2)c2sccc2n1	none
COC(=O)C1C(O)CC[C@@H]2CN3CCc4c([nH]c5ccccc45)C3C[C@@H]12 (some centres not stated)	none (no result: HT1080 IDH1KD tx, KB-3-1 cytotox, HT1080NT lethal, KB-V1 cytotox)
O=C(NCCN1CCN(c2ccccc2)CC1)Nc1cccc(Cl)c1	HT1080 IDH1KD tx 18.4µM, HT1080NT lethal 20.6µM, DT40 TDP1 no CPT inconclusive, DT40 TDP1 CPT inconclusive
COc1ccc(NC(=O)CN(C)C(=O)c2cn(-c3ccccc3)nc2-c2ccc(OC)cc2)cc1	DT40 TDP1 no CPT inconclusive, DT40 TDP1 CPT inconclusive
C#CCN(C[C@@H]1[C@@H](OC(=O)Nc2cccs2)[C@@H](OC(=O)Nc2cccs2)Cn2c(=O)ccc(=O)n21)S(=O)(=O)c1ccc(C)cc1	HT1080 IDH1KD tx 16µM, KB-3-1 cytotox inconclusive, HT1080NT lethal 18µM, DT40 TDP1 no CPT 3.3µM, DT40 TDP1 CPT 2.9µM
CCOc1ccc(-n2c(C)cc(/C=N\NC(=O)CC(=O)NC3CCCCC3)c2C)cc1	DT40 TDP1 no CPT 13µM, DT40 TDP1 CPT 18µM
CCOC(=O)c1c(CSc2ccccc2)n(C)c2cc(Br)c(O)c(CN(C)C)c12	HT1080 IDH1KD tx inconclusive, HT1080NT lethal inconclusive, KB-V1 cytotox inconclusive, DT40 TDP1 no CPT 15µM, DT40 TDP1 CPT 21µM
COc1ccc(-c2cc(C(=O)N3CC(C)CC(C)C3)c3ccccc3n2)cc1 (configuration not stated)	DT40 TDP1 no CPT 21µM, DT40 TDP1 CPT inconclusive
CCN(CC)c1ccc2cc(C=O)c(=O)oc2c1	KB-3-1 cytotox inconclusive, DT40 TDP1 no CPT 18µM, DT40 TDP1 CPT 29µM
COc1ccc(-c2noc(CSc3nnc(-c4ccncc4)n3-c3cccc(C)c3)n2)cc1OC	DT40 TDP1 no CPT inconclusive, DT40 TDP1 CPT inconclusive (no result: HT1080 IDH1KD tx, HT1080NT lethal)
C/C(=N\NC(=O)c1cccc(O)c1)c1cccc(NC(=O)c2ccc(F)cc2)c1	DT40 TDP1 no CPT inconclusive, DT40 TDP1 CPT 10µM
OC(COc1cccc2ccccc12)CN1CCN(c2ccccc2Cl)CC1 (configuration not stated)	HT1080 IDH1KD tx inconclusive, HT1080NT lethal inconclusive, DT40 TDP1 no CPT inconclusive, DT40 TDP1 CPT 18µM
Cc1ccccc1NC(=O)c1c(C)nc(SCC(=O)OCc2ccccc2)c(C#N)c1-c1ccc(F)cc1	DT40 TDP1 no CPT 14.6µM, DT40 TDP1 CPT inconclusive
O=C(NCCc1ccccc1)/C(=C/c1ccco1)c1ccccc1	DT40 TDP1 no CPT inconclusive, DT40 TDP1 CPT 26µM
O=C(NC1CCCc2c1cnn2-c1ccccc1F)c1ccccc1N1CCOCC1 (configuration not stated)	DT40 TDP1 no CPT 13µM, DT40 TDP1 CPT 16µM
COCCNC(=S)Nc1ccc(N2CCOCC2)c(S(=O)(=O)Nc2ccc(Cl)cc2)c1	DT40 TDP1 no CPT 10.3µM, DT40 TDP1 CPT inconclusive
CCn1c(SCC(=O)Nc2cc(C)on2)nc2sc3c(c2c1=O)CCCC3	HT1080 IDH1KD tx inconclusive, HT1080NT lethal 10µM, DT40 TDP1 no CPT 6.5µM, DT40 TDP1 CPT inconclusive
COc1ccc(-c2ccc(C(=O)Nc3ccc4c(c3)OCO4)c3occc23)c(C)c1	DT40 TDP1 no CPT inconclusive, DT40 TDP1 CPT inconclusive
COc1ccc2ccccc2c1/C=N/NC(=O)c1nnn(-c2nonc2N)c1C(C)C	HT1080 IDH1KD tx inconclusive, KB-V1 cytotox inconclusive, DT40 TDP1 no CPT inconclusive
O=C(NCCCN1CCOCC1)c1cc(-c2ccc(F)cc2)nc2ccccc12	DT40 TDP1 CPT inconclusive
Cc1ccc(NC(=O)/C=C2\NC(=O)CS2)cc1	none
CCCCOc1ccc(CSCCN)cc1Cl	DT40 TDP1 no CPT 18µM, DT40 TDP1 CPT 18µM
COc1ccc(NS(=O)(=O)c2ccc(C(=O)N(C)Cc3ccc(C)o3)cc2)cc1	DT40 TDP1 no CPT 14.6µM, DT40 TDP1 CPT 13µM
CCCCN1C(=O)C(CC(=O)NCc2cccs2)CC(C(=O)N(C(C)C)C(C)C)=C1C (configuration not stated)	none
O=C(Nc1ccccc1N1CCCCC1)c1ccc([N+](=O)[O-])o1	KB-3-1 cytotox inconclusive, KB-V1 cytotox inconclusive, DT40 TDP1 no CPT 16µM, DT40 TDP1 CPT 21µM
COc1ccc(CNC(=O)CSc2nnc(NC(=O)c3ccccc3F)s2)cc1	DT40 TDP1 no CPT inconclusive
